Mcl1-Bid inh – Mcl-1/Bid binding inhibitors, primary screen, biochemical, TR-FRET, 1536-well. Induced myeloid leukemia cell differentiation protein Mcl-1 (Homo sapiens), Q07820. TR-FRET Mcl-1/Bid-Dy647 peptide binding. inhibition, % at 21.7 µM. 220,000 compounds, 0.97% hits. AID 1021, 2008;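 active = compounds that cut the binding signal by more than half at the single screening dose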;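 also: His-tagged Mcl-1 with europium anti-His antibody binding Bid BH3 peptide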
14-3-3 Bad PPI – inhibitors of 14-3-3 zeta/Bad binding, primary screen, biochemical, TR-FRET, bovine 14-3-3 zeta; TR-FRET 14-3-3zeta/Dy647-pBad peptide displacement, 1 h; 220,000 compounds, 0.71% hits; 14-3-3 protein zeta/delta (Bos taurus), P63103; inhibition, % at 21.7 µM;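 active = inhibition above about 70%, limit read from the data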
Target sequence (P63103 whole entry, looked up): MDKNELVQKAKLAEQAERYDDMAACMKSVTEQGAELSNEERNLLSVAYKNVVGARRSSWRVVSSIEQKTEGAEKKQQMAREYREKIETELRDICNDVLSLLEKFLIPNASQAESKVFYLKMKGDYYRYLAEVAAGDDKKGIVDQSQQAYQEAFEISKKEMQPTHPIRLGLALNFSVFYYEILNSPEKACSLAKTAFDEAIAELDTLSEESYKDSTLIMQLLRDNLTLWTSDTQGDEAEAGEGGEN
Hck Nef HTS – inhibitors of Nef-activated human Hck kinase, primary screen, biochemical, Z-Lyte FRET, 384-well, Hck-YEEI | Tyrosine-protein kinase HCK (Homo sapiens), P08631 | Recombinant Hck-YEEI plus Nef, Z-Lyte FRET kinase assay | inhibition, % at 20 µM | 220,000 compounds, 0.68% hits;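 active = Hck-Nef kinase inhibition above about 50%, limit read from the data; inactive = inhibition below that limit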
Bim-Mcl-1 – inhibitors of Bim peptide binding to Mcl-1, primary screen, biochemical, bead-based flow cytometry, multiplex. Induced myeloid leukemia cell differentiation protein Mcl-1 (Homo sapiens), Q07820. Bim peptide-Mcl-1 binding. inhibition, % at 10 µM. 190,000 compounds, 0.1% hits. AID 1009, 2008; in the data active = inhibition above about 40%
Mcl1 Noxa PPI – Mcl-1/Noxa binding inhibitors, primary screen, biochemical, TR-FRET, 1536-well | AID 1022, 2008 | TR-FRET Mcl-1/Noxa peptide binding, 2 h | 220,000 compounds, 1.5% hits | inhibition, % at 21.7 µM;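 active = compounds that cut the protein-peptide binding signal by more than 50% relative to plate controls in a single-dose test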;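 also: His-tagged Mcl-1 with rhodamine Noxa BH3 peptide and terbium anti-His antibody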
Pf gametocyte – late stage P. falciparum gametocyte viability inhibitors, primary screen, ATP luminescence, HTS; 150,000 compounds, 0.065% hits; inhibition, % at 10.9 µM; AID 743093, 2013; P. falciparum stage V gametocytes, 24 h;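 active = inhibition above the mean plus 3 SD of compounds within the control limits, set per campaign, cut at about 38% in these data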
Of the large screens only hits and unclear results are named; the others gave an inactive call; [ ] = another dose, or the depositor's remark. This is a sample that favours compounds with a hit; in the whole collection about 2.9% have one here.

O=C(Cc1cccs1)Nc1nnc(-c2ccncc2)s1	none
Clc1ccc(-c2nnc3sc(-c4ccc(Br)o4)nn23)c(Cl)c1	none (no result: Pf gametocyte)
CC(=O)Oc1cc2c3c(c1)/C(=C1/SC(=S)NC1=O)C(=O)N3C(C)(C)C=C2C	Mcl1 Noxa PPI 51 (no result: Bim-Mcl-1)
COC(=O)CN1C(=O)N/C(=C/c2ccc(OC)cc2)C1=O	none
CC(=O)N=c1c(C#N)cc2c(=O)n3ccccc3nc2n1CCCOC(C)C	Hck Nef HTS 55.6 (not shown: Bim-Mcl-1)
COc1ccc2nc(NC3=NCCC3)sc2c1	none (no result: Pf gametocyte)
COc1ccc(N2Cc3cccc(C(=O)N4CCOCC4)c3C2=O)cc1	none
OC(CNCc1ccccc1)Cn1ccc2ccccc21 (centres undefined)	none
Cc1cc(NC(=O)CSc2nc3ccccc3c(=O)n2Cc2ccc(F)cc2)no1	Mcl1-Bid inh 57, 14-3-3 Bad PPI 74
Cc1ccccc1Nc1cc(C)c2c(O)cccc2n1	none (no result: Pf gametocyte)
N#Cc1c(Cl)c(Cl)c2nnc(-c3ccc(Br)cc3)n2c1Cl	14-3-3 Bad PPI 95[fluorescence artefact?] (no result: Pf gametocyte)
COc1cc(C(=O)Nc2ccc(N(C)C)cc2)cc(OC)c1OC	Mcl1 Noxa PPI 78 (no result: Pf gametocyte)
C=CS(=O)(=O)c1sc(Cl)c(N2CCOCC2)c1[N+](=O)[O-]	Mcl1-Bid inh 69, Mcl1 Noxa PPI 67
COc1ccc(OC)c(NC(=O)COC(=O)c2cc3c(s2)CCC3)c1	Bim-Mcl-1 95.0, Mcl1 Noxa PPI 71.5 (no result: Pf gametocyte)
O=C(CNc1ccccc1)N/N=C/c1c[nH]c2ccccc12	none
CN(C)c1ccc(NC(=O)c2cccc(N3C(=O)CCC3=O)c2)cc1	Mcl1 Noxa PPI 64 (no result: Pf gametocyte)
C/C(=N\NC(=O)c1cnccn1)c1ccc([N+](=O)[O-])cc1	none (no result: Bim-Mcl-1)
CC(=O)c1cccc2c(O)c(C3=Nc4ccccc4C3=O)[nH]c12	Mcl1 Noxa PPI 62.3 (no result: Pf gametocyte)
COCCNC(=O)CN1CCN(C(c2ccccc2)c2ccccc2)CC1	14-3-3 Bad PPI 87.9 (no result: Pf gametocyte)
COC(=O)c1c(NC(=O)c2cnccn2)sc2c1CCC2	Mcl1-Bid inh 96.7 (no result: Pf gametocyte)
O=C(NC1=C(Nc2ccc(Cl)cc2)C(=O)c2ccccc2C1=O)c1ccccc1	Mcl1 Noxa PPI 61
COc1cc(/C=N/NC(=O)c2ccc(CSc3nncn3C)cc2)cc(OC)c1O	Mcl1 Noxa PPI 55.1
O=C1NC(=S)S/C1=C\c1coc2ccccc2c1=O	Hck Nef HTS 88 (no result: Pf gametocyte)
CCCCNC(=S)NCCN1CCCCC1	none (no result: Pf gametocyte)
O=C(N/N=C\c1cc([N+](=O)[O-])ccc1N1CCCC1)c1ccccn1	none
Cc1cccc(C)c1NC(=O)Cn1nnnc1N	none
COc1cc(-c2nc3ccccn3c2/N=C/c2cc(OC)c(O)cc2Cl)ccc1O	Mcl1 Noxa PPI 57.3
COc1cc(/C=N/NC(=O)c2cc(-c3ccccc3)nc3ccccc23)cc(OC)c1O	none (no result: Mcl1-Bid inh, 14-3-3 Bad PPI, Hck Nef HTS, Bim-Mcl-1, Mcl1 Noxa PPI)
COc1cc(S(=O)(=O)Nc2cccc(C)c2)ccc1NC(=O)c1ccncc1	Mcl1-Bid inh 95 (no result: Pf gametocyte)
Cc1cc(NC(=O)COC(=O)c2cccc(S(=O)(=O)N(C)C3CCCCC3)c2)no1	none (no result: Bim-Mcl-1)
O=C1N(c2ccccc2C(F)(F)F)OC1(Cc1ccccc1)c1ccccc1 (centres undefined)	none (no result: Mcl1-Bid inh, 14-3-3 Bad PPI, Hck Nef HTS, Bim-Mcl-1, Mcl1 Noxa PPI)
COc1cc(/C=N/NC(=O)c2ccc(CN3c4cccc5cccc(c45)S3(=O)=O)cc2)cc(OC)c1O	Mcl1-Bid inh 82.2, 14-3-3 Bad PPI 91.8, Mcl1 Noxa PPI 72.1
Cn1c(N)c(C(=O)CSc2nc3ccccc3c(=O)n2Cc2ccccc2)c(=O)n(C)c1=O	Mcl1-Bid inh 52 (no result: Bim-Mcl-1)
C/C=C(/C)C(=O)O[C@@H]([C@H](O)c1cc2ccc(=O)oc2cc1OC)C(C)(C)O[C@@H]1O[C@H](CO)[C@@H](O)[C@H](O)[C@H]1O	none (no result: Mcl1-Bid inh, 14-3-3 Bad PPI, Hck Nef HTS, Bim-Mcl-1, Mcl1 Noxa PPI)
O=[N+]([O-])c1cccc(/C=C/c2nc(C=Nc3ccc4ccccc4c3)c(O)o2)c1	Mcl1-Bid inh 65.5, Mcl1 Noxa PPI 81.4
CCOC(=O)CC(=O)N/N=C/c1c(N)n(C)c(=O)n(C)c1=O	none
O=C1CCNc2c(Cl)cc(Cl)cc21	none (no result: Bim-Mcl-1)
Cc1ccc2[nH]c(=O)c(-c3nc4cc(C)ccn4c3NCc3ccco3)cc2c1	Mcl1-Bid inh 80, Mcl1 Noxa PPI 60 (no result: Pf gametocyte)
COc1cccc(Cn2nnc(C(=O)NCc3ccc4c(c3)OCO4)c2N)c1	none
Cc1cccc(NC2=C(NC(=O)c3ccccc3)C(=O)c3ccccc3C2=O)c1	Mcl1 Noxa PPI 94
